This is an account of results in PubChem BioAssay AID2061323 (National Center for Advancing Translational Sciences (NCATS), 2025).

Results filed as inconclusive are left out. Calls of active or inactive are those of the source. Calls follow the shape of the dose curve; as a rule, active = well fitted inhibition curve with a large enough effect; inconclusive = small, poorly fitted or top-dose-only effect; inactive = flat fitted curve, though single readings scatter.

The nature of the test: Identification of antibody-drug conjugate (ADC) payloads which are substrates of ATP-binding cassette drug efflux transporters: ABCG2-HEK293-R5 cell line. To be noted: ABCG2-HEK293-R5 viability, CellTiter-Glo ATP luminescence, 48 h. An excerpt:
Antibody-drug conjugates (ADCs) feature an antibody recognizing a specific protein joined to a potent toxic payload. Numerous antibody-drug conjugates have received FDA approval; however, clinical resistance arises. Resistance mechanisms include decreased expression or mutation of the antibody target, impaired payload release, or increased expression of ATP-binding cassette (ABC) efflux transporters associated with multidrug resistance. We therefore sought to characterize the interaction of ABC multidrug transporters with ADC payloads. We performed a high-throughput screen with 27 common ADC payloads using cells lines expressing ABC transporters P-glycoprotein (P-gp, encoded by ABCB1) or ABCG2 (encoded by ABCG2). Confirmatory assays were also performed using cells transfected to express P-gp, ABCG2, or MRP1 (encoded by ABCC1). Several commonly used ADC payloads were substrates of P-gp, including calicheamicin gamma1, monomethyl auristatin E, DM1, and DM4. All the pyrrolobenzodiazepines tested - SJG136, SGD-1882, SG2057, and SG3199 - were substrates of P-gp, ABCG2, and MRP1. […] These findings highlight the risk of transporter-mediated resistance with certain ADC payloads and underscore the importance of selecting payloads that evade ABC transporter recognition in future ADC development.
HEK-293 cells were transfected with empty vector (pcDNA) or vector containing the human ABCB1 (MDR-19), ABCG2 (R-5), or ABCC1 gene (MRP1) and were maintained in EMEM with 2 mg/mL G418 added to maintain transporter expression. The HeLa derivative KB-3-1 and the P-gp overexpressing KB-8-5-11 subline were maintained in DMEM; KB-8-5-11 additionally received 100 ng/mL colchicine. H460 parental cells were obtained from the Division of Cancer Treatment and Diagnosis Tumor Repository, National Cancer Institute at Frederick, MD and were cultured in RPMI. The ABCG2 expressing subline H460 MX20 was generated by selecting H460 cells in 20 nM mitoxantrone. Media in all cases was supplemented with 10% FBS and 1% penicillin-streptomycin. We explored 27 common ADC payloads, in two orthogonal, paired cell line sets-a drug selected and transfected set for each transporter--to identify substrates of the ABC transporters P-gp and ABCG2. Compounds were sourced from Levena Biopharma (San Diego, CA), Selleck Chem (Houston, TX), ChemieTek (Indianapolis, IN), or Microsource Discovery Systems (Gaylordsville, CT). Screening was performed as previously described. Briefly, cells were plated at a density of 500 cells/well in 1536 well plates with compounds added using a 1536-head pin tool (Kalypsys, San Diego CA). Cells were incubated with cytotoxic drugs and processed with CellTiter Glo reagent (Promega, Madison, WI) to determine viability after 48 hours. […]
In the case of `COc1cc2cc(C(=O)N3C[C@@H](CCl)c4c3cc(O)c3ccccc43)[nH]c2c(OC)c1OC`, the Potency was 21.2 nM (active). The value for `COc1cc2cc(c1Cl)N(C)C(=O)C[C@H](OC(=O)[C@H](C)N(C)C(=O)CCC(C)(C)S)[C@]1(C)OC1[C@H](C)C1C[C@@](O)(NC(=O)O1)[C@H](OC)/C=C/C=C(\C)C2` (some centres undefined) was 2.4 nM (active).

As to `CC[C@H](C)[C@@H]([C@@H](CC(=O)N1CCC[C@H]1[C@H](OC)[C@@H](C)C(=O)N[C@H](C)[C@@H](O)c1ccccc1)OC)N(C)C(=O)[C@@H](NC(=O)[C@H](C(C)C)N(C)C)C(C)C`, the Potency is 8.4 nM (active). Under `CC[C@@]1(O)C(=O)OCc2c1cc1n(c2=O)Cc2cc3ccccc3nc2-1` stands 13.4 nM (active).
